Data as given in the supplement of paper PMC9177965.

Tested on: HT29 RNF43 G659fs (RNF43 659mut, CRISPR-edited)
Experiment: cell viability activity relative to DMSO (negative = inhibition); higher = more viable cells (less growth inhibition)
Conditions: 5 µM; 96 h
Description: (§1)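 Broad Repurposing Library primary screen at a single dose of 5 uM. HT29 sg-Ctrl and HT29 RNF43 G659fs CRISPR-edited isogenic cells were seeded at 2500 cells/well in 384-well plates in duplicate and treated for 96 h. Viability was read by CellTiter-Glo and reported as % activity relative to DMSO, with MG132 as the positive control (negative = growth inhibition).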

| Structure (SMILES) | cell viability activity |
| --- | --- |
| CC1(COc2ccc3c(c2)ncn3-c2ccc3cccc(N4CCC(N)CC4)c3n2)COC1 | -98.3% |
| O=C1NCCN1CCN1CCC(c2cn(-c3ccc(F)cc3)c3ccc(Cl)cc23)CC1 | -93.7% |
| C=C1C(=O)O[C@H]2[C@H]1CC/C(C)=C/CC[C@@]1(C)O[C@@H]21 | -28.1% |
| O=C(/C=C/c1cccc(S(=O)(=O)Nc2ccccc2)c1)NO | -88.3% |
| Cc1[nH]nc2ccc(-c3cncc(OC[C@@H](N)Cc4ccccc4)c3)cc12 | -89.5% |
| C[C@@H](Oc1cc(-c2cnn(C3CCNCC3)c2)cnc1N)c1c(Cl)ccc(F)c1Cl | -97.1% |
| c1ccc(CNc2nc(NCc3ccccc3)c3ccccc3n2)cc1 | -22% |
| C[C@]1(O)C[C@@H](c2nc(-c3ccc4ccc(-c5ccccc5)nc4c3)c3c(N)nccn32)C1 | -32.5% |
| COc1ccccc1S(=O)(=O)Nc1ccc2c(c1)CN(C)C(=O)N2 | -56.4% |
| CCNC(=O)c1noc(-c2cc(C(C)C)c(O)cc2O)c1-c1ccc(CN2CCOCC2)cc1 | -86.6% |
| C[C@H]1O[C@@H](O[C@H]2[C@@H](O)C[C@H](O[C@H]3[C@@H](O)C[C@H](O[C@H]4CC[C@@]5(C)[C@H](CC[C@@H]6[C@@H]5C[C@@H](O)[C@]5(C)[C@@H](C7=CC(=O)OC7)CC[C@]65O)C4)O[C@@H]3C)O[C@@H]2C)C[C@H](O)[C@@H]1O | -89.3% |
| Cc1cc(C(=O)NOCCO)c(Nc2ccc(I)cc2F)n(C)c1=O | -83.4% |
| COc1ccc(F)c(F)c1C(=O)c1cnc(NC2CCN(S(C)(=O)=O)CC2)nc1N | -69% |
| CCCC1(CCC)CCC2(CCN(CCCN(CC)CC)C2)CC1 | -96.4% |
| COc1cc(NC(C)CCCN)c2ncccc2c1 (centres undefined) | -52.7% |
| Nc1nc(=S)c2ncn([C@@H]3O[C@H](CO)[C@@H](O)[C@H]3O)c2[nH]1 | -80.3% |
| CC(C)CCN1c2nc(Nc3cc(F)c(O)c(F)c3)ncc2N(C)C(=O)C1C (centres undefined) | -29.4% |
| C[C@@H](Oc1cc(-n2cnc3ccc(CN4CCN(C)CC4)cc32)sc1C(N)=O)c1ccccc1C(F)(F)F | -89.5% |
| Cn1ccc2cc(NC(=O)Nc3cccnc3)ccc21 | -29.2% |

| Structure (SMILES) | cell viability activity |
| --- | --- |
| CC(=O)c1ccc2c(c1)[C@@H]1C=CC[C@@H]1[C@H](c1cc3c(cc1Br)OCO3)N2 | -69.9% |
| N#Cc1ccncn1 | -26.7% |
| CC(=O)c1cnc2ccc(-c3cc(Cl)c(O)c(Cl)c3)nc2c1N[C@H]1CC[C@H](CN(C)C)CC1 | -89.2% |
| COc1ccc(-c2ccc3c(N4CCOC[C@@H]4C)nc(N4CCOC[C@@H]4C)nc3n2)cc1CO | -71.9% |
| CCS(=O)(=O)c1cccc(-c2cc(C(=O)NC3CCN(C)CC3)c(C)c3[nH]c4ncc(C)cc4c23)c1 | -90.1% |
| COc1cc(Nc2c(C#N)cnc3cc(OCCCN4CCN(C)CC4)c(OC)cc23)c(Cl)cc1Cl | -96.5% |
| CC(C)CC(=O)Nc1n[nH]c2c1CN(C(=O)C1CCN(C)CC1)C2(C)C | -60.4% |
| CCCCCCCCCCCCCCCC[N+](C)(C)Cc1ccccc1 | -46.6% |
| CCCCc1nc2cc(/C=C/C(=O)NO)ccc2n1CCN(CC)CC | -99.3% |
| CN(C)c1ccc(C(=C2C=CC(=[N+](C)C)C=C2)c2ccc(N(C)C)cc2)cc1 | -96.3% |
| Cn1nccc1Nc1nccc(-c2ccn([C@H](CO)c3ccc(Cl)c(F)c3)c(=O)c2)n1 | -54.6% |
| COc1cc(Nc2ncc(F)c(Nc3ccc4c(n3)NC(=O)C(C)(C)O4)n2)cc(OC)c1OC | -46.5% |
| COc1cc2c(Nc3ccc(Cl)c(Cl)c3F)ncnc2cc1OC[C@@H]1C[C@@H]2CN(C)C[C@@H]2C1 | -90.6% |
| Nc1ncccc1-c1nc2ccc(-c3ccccc3)nc2n1-c1ccc(C2(N)CCC2)cc1 | -70.4% |
| CC(C)(C)c1ccc(S(=O)(=O)/C=C/C#N)cc1 | -80.4% |
| O=C1c2c(O)ccc(O)c2C(=O)c2c(NCCNCCO)ccc(NCCNCCO)c21 | -100% |
| CCn1c2ccccc2c2cc(Nc3ccnc(NCCCN4CCOCC4)n3)ccc21 | -79.7% |
| C/C(=N/Nc1nnc2c(n1)[nH]c1c(C)cccc12)c1ccccn1 | -87.6% |

Tested on: HT29 sg-Ctrl (RNF43 wildtype)
Experiment: as above
Conditions: 5 µM; 96 h
Description: as §1

| Structure (SMILES) | cell viability activity |
| --- | --- |
| CC1(COc2ccc3c(c2)ncn3-c2ccc3cccc(N4CCC(N)CC4)c3n2)COC1 | -98% |
| O=C1NCCN1CCN1CCC(c2cn(-c3ccc(F)cc3)c3ccc(Cl)cc23)CC1 | -83.7% |
| C=C1C(=O)O[C@H]2[C@H]1CC/C(C)=C/CC[C@@]1(C)O[C@@H]21 | -6.73% |
| O=C(/C=C/c1cccc(S(=O)(=O)Nc2ccccc2)c1)NO | -73.9% |
| Cc1[nH]nc2ccc(-c3cncc(OC[C@@H](N)Cc4ccccc4)c3)cc12 | -90.7% |
| C[C@@H](Oc1cc(-c2cnn(C3CCNCC3)c2)cnc1N)c1c(Cl)ccc(F)c1Cl | -95.4% |
| c1ccc(CNc2nc(NCc3ccccc3)c3ccccc3n2)cc1 | -41% |
| C[C@]1(O)C[C@@H](c2nc(-c3ccc4ccc(-c5ccccc5)nc4c3)c3c(N)nccn32)C1 | -26.2% |
| COc1ccccc1S(=O)(=O)Nc1ccc2c(c1)CN(C)C(=O)N2 | -63.5% |
| CCNC(=O)c1noc(-c2cc(C(C)C)c(O)cc2O)c1-c1ccc(CN2CCOCC2)cc1 | -86% |
| C[C@H]1O[C@@H](O[C@H]2[C@@H](O)C[C@H](O[C@H]3[C@@H](O)C[C@H](O[C@H]4CC[C@@]5(C)[C@H](CC[C@@H]6[C@@H]5C[C@@H](O)[C@]5(C)[C@@H](C7=CC(=O)OC7)CC[C@]65O)C4)O[C@@H]3C)O[C@@H]2C)C[C@H](O)[C@@H]1O | -90.8% |
| Cc1cc(C(=O)NOCCO)c(Nc2ccc(I)cc2F)n(C)c1=O | -88.5% |
| COc1ccc(F)c(F)c1C(=O)c1cnc(NC2CCN(S(C)(=O)=O)CC2)nc1N | -65.9% |
| CCCC1(CCC)CCC2(CCN(CCCN(CC)CC)C2)CC1 | -95.6% |
| COc1cc(NC(C)CCCN)c2ncccc2c1 (centres undefined) | -22.4% |
| Nc1nc(=S)c2ncn([C@@H]3O[C@H](CO)[C@@H](O)[C@H]3O)c2[nH]1 | -76.6% |
| CC(C)CCN1c2nc(Nc3cc(F)c(O)c(F)c3)ncc2N(C)C(=O)C1C (centres undefined) | 4.41% |
| C[C@@H](Oc1cc(-n2cnc3ccc(CN4CCN(C)CC4)cc32)sc1C(N)=O)c1ccccc1C(F)(F)F | -76.1% |
| Cn1ccc2cc(NC(=O)Nc3cccnc3)ccc21 | -52% |

| Structure (SMILES) | cell viability activity |
| --- | --- |
| CC(=O)c1ccc2c(c1)[C@@H]1C=CC[C@@H]1[C@H](c1cc3c(cc1Br)OCO3)N2 | -56.9% |
| N#Cc1ccncn1 | -18.3% |
| CC(=O)c1cnc2ccc(-c3cc(Cl)c(O)c(Cl)c3)nc2c1N[C@H]1CC[C@H](CN(C)C)CC1 | -91.1% |
| COc1ccc(-c2ccc3c(N4CCOC[C@@H]4C)nc(N4CCOC[C@@H]4C)nc3n2)cc1CO | -55.9% |
| CCS(=O)(=O)c1cccc(-c2cc(C(=O)NC3CCN(C)CC3)c(C)c3[nH]c4ncc(C)cc4c23)c1 | -85.9% |
| COc1cc(Nc2c(C#N)cnc3cc(OCCCN4CCN(C)CC4)c(OC)cc23)c(Cl)cc1Cl | -97.9% |
| CC(C)CC(=O)Nc1n[nH]c2c1CN(C(=O)C1CCN(C)CC1)C2(C)C | -61.4% |
| CCCCCCCCCCCCCCCC[N+](C)(C)Cc1ccccc1 | -34.3% |
| CCCCc1nc2cc(/C=C/C(=O)NO)ccc2n1CCN(CC)CC | -98.6% |
| CN(C)c1ccc(C(=C2C=CC(=[N+](C)C)C=C2)c2ccc(N(C)C)cc2)cc1 | -89.3% |
| Cn1nccc1Nc1nccc(-c2ccn([C@H](CO)c3ccc(Cl)c(F)c3)c(=O)c2)n1 | -52.1% |
| COc1cc(Nc2ncc(F)c(Nc3ccc4c(n3)NC(=O)C(C)(C)O4)n2)cc(OC)c1OC | -37.3% |
| COc1cc2c(Nc3ccc(Cl)c(Cl)c3F)ncnc2cc1OC[C@@H]1C[C@@H]2CN(C)C[C@@H]2C1 | -90.3% |
| Nc1ncccc1-c1nc2ccc(-c3ccccc3)nc2n1-c1ccc(C2(N)CCC2)cc1 | -49.1% |
| CC(C)(C)c1ccc(S(=O)(=O)/C=C/C#N)cc1 | -95.4% |
| O=C1c2c(O)ccc(O)c2C(=O)c2c(NCCNCCO)ccc(NCCNCCO)c21 | -99.7% |
| CCn1c2ccccc2c2cc(Nc3ccnc(NCCCN4CCOCC4)n3)ccc21 | -84.9% |
| C/C(=N/Nc1nnc2c(n1)[nH]c1c(C)cccc12)c1ccccn1 | -86.8% |
